# According to PubChem BioAssay (NCI):
# The panel holds about 83,000 compounds, 20% with a hit somewhere; the sample as a whole holds those more often.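 Testing used 96-well plates and a 48-hour single-concentration exposure. Example: -40 means 40% of the starting cells died.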 Values without a mark were called inactive. Active and inactive are the calls of the source.
# Tested on: SK-OV-3 ovarian
# Test: NCI-60 one-dose screen, 48 h (100 = growth as untreated, 0 = no growth, -100 = all killed)
# Details: 10 µM unless noted
# Method: Growth inhibition of the SK-OV-3 human tumor cell line is measured as a screen for anti-cancer activity. Cells are grown in 96 well plates and exposed to the test compound for 48 hours. Compounds are tested at a single concentration, which is 10^-5 M for most compounds. The reported endpoint is percent growth (GI% or GIPRCNT), where numbers from 0 - 100% represent growth inhibition, and numbers from -100% - 0 represent cell death. For example, a value of 40 represents 60% growth inhibition. A value of 0 means no net growth occurred over the course of the experiment. A value of -40 indicates 40% of cells at the beginning of the experiment died by the end of the experiment. A value of -100 means all cells are dead at the end of the experiment.
# NCI-60 Human Tumor Cell Lines Screen was performed using the standard one-dose NCI protocol, which is described in more detail at https://dtp.cancer.gov/discovery_development/nci-60/default.htm.
# Compounds with GIPRCNT values below 10 were considered active. Activity score was based on GIPRCNT using the following formula: […]
# Score is 0 for GIPRCNT values of 100 or above, 50 for GIPRCNT values of 0, and 100 for GIPRCNT values of -100.
row,SMILES,growth
1,Cc1ccc(-c2cc3nc(C(Cl)Cl)nc(-c4cccs4)n3n2)cc1,86.4%
2,Cc1ccc(-n2c(/C=C3\C(=O)Nc4ccccc43)ccc2CO)cc1,86.8%
3,N=c1c2cc(-c3ccccc3)oc2ncn1/N=C/c1ccc(Br)cc1,101%
4,CCCn1cnc2c(c1=N)C(c1ccc(F)cc1)c1sc3c(C)cccc3c1O2 (stereo not given),41.1%
5,O=C(CN1CCN(c2cc(=O)n(-c3ccccc3)c3ccccc23)CC1)Nc1cccc(C(F)(F)F)c1,77.3%
6,NC(=O)c1cccc(C#CCNC[C@H]2C[C@@H](n3ccc4c(Cl)ncnc43)[C@H](O)[C@@H]2O)c1,105%
7,C=C(C=O)[C@@H]1CC[C@]2(CO)CC[C@]3(C)[C@H](CC[C@@H]4[C@@]5(C)CCCNC(C)(C)[C@@H]5CC[C@]43C)[C@@H]12,104%
8,COc1cccc(N2CCN(c3ncnc4c3[nH]c3ccc(F)cc34)C[C@H]2C)c1,68%
9,COc1ccc(S(=O)(=O)NCCCNc2nccc(-c3[nH]c(-c4ccccc4)nc3-c3ccc(Cl)c(O)c3)n2)cc1,112%
10,NC(N)=Nc1ccc(Oc2cccc(NC(N)=Nc3ccc(I)cc3F)c2)cc1,70.1%
11,N#Cc1cccc(CN2CCC3=C(C2)C(=O)N(Cc2ccc(Cl)cc2)C2=NCCN23)c1,27.8%
12,COc1c(N2CC3CCCNC3C2)c(F)cc2c(=O)c(C(=O)N/N=C/c3c[nH]c4ccccc34)cn(C3CC3)c12 (stereo not given),130%
13,N#Cc1cnc2ccc(-c3cnc(N)nc3)cc2c1N1CCc2cc(F)c(Cl)cc21,0.148% (active)
14,CC1(C)[C@@H](O)CC[C@]2(C)[C@H]3CC[C@@H]4[C@H]5[C@H](C(=O)/C=C\c6ccccn6)CC[C@]5(O)CC[C@@]4(C)[C@]3(C)CC[C@@H]12,89.8%
15,NC(N)=Nc1ccc(Oc2cccc(NC(N)=Nc3ccc(Br)c(C(F)(F)F)c3)c2)cc1,57%
16,Cc1cc2ncc(-c3cc4ccccc4c(N4CCN(C)CC4)n3)nc2cc1C,87.5%
17,Nc1nc(N)c2c(n1)NC(c1ccc(C(F)(F)F)cc1)CC(c1ccc(Nc3nc(NCCO)nc(N4CCOCC4)n3)cc1)=N2 (stereo not given),99.7%
18,Fc1ccc(-c2cc3nc(C(Cl)Cl)nc(-c4ccco4)n3n2)cc1,18.8%
19,CC1(C)CC[C@]2(C(=O)O)CC[C@]3(C)C(=CC[C@@H]4[C@@]5(C)CC/C(=N\OCCC#N)C(C)(C)[C@@H]5CC[C@]43C)[C@@H]2C1,110%
20,CS(=O)(=O)c1ccc(-c2nn(-c3ccccc3)cc2/C=N/NC(=O)c2nc(N)n[nH]2)cc1,112%

row,SMILES,growth
1,Cc1nc(-c2ccccc2O)ccc1C(=O)N=Nc1c(O)[nH]c2ccc(Br)cc12,97.7%
2,Cc1ccc(-n2cc(/C=N/NC(=O)c3nc(N)n[nH]3)c(-c3ccc(S(C)(=O)=O)cc3)n2)cc1,104%
3,NS(=O)(=O)c1ccc(Nc2nc(N/N=C/CCc3ccccc3)nc(Nc3ccccc3)n2)cc1,104%
4,Nc1ncc(-c2ccc(NS(=O)(=O)c3ccc(Cl)c(Cl)c3)cc2)[nH]1,94.5%
5,COc1ccc(/C=N/NC2=NC3C(S2)N(C)C(=O)N3C)cc1 (stereo not given),28%
6,COc1ccc(NCc2cn(-c3ccc(C(=O)O)cc3)nc2-c2cc(C(F)(F)F)cc(C(F)(F)F)c2)cc1,99.6%
7,CCn1c(SCC(=O)Nc2cccc(C(=O)/C=C/c3ccc(C)cc3)c2)nc2ccccc2c1=O,110%
8,C#C[C@]1(O)CC[C@H]2[C@@H]3CC=C4c5sc(-c6ccc7c(c6)OCO7)nc5CC[C@]4(C)[C@H]3CC[C@@]21C,52.3%
9,NC(N)=Nc1ccc(Oc2cccc(Nc3ccc(Cl)c(C(F)(F)F)c3)c2)cc1,82.6%
10,O=S(=O)(Nc1ccc2c(c1)OCO2)c1ccc(-c2cnc(C3CC3)o2)cc1,62.1%
11,C#CC(=O)N(c1ccc(OC)cc1OC)C(C(=O)NCC(=O)OCC)c1cccs1 (stereo not given),89.5%
12,COc1cc(-c2nn(C(C)(C)C)cc2-c2ccnc(NCCCNS(=O)(=O)c3ccc(F)cc3)n2)ccc1Cl,104%
13,O=S(=O)(Nc1ccc(I)cc1Cl)c1ccc(-c2cnc(C3CC3)o2)cc1,57.8%
14,COc1cc(/C=C2\C(=O)Nc3cc(Cl)ccc32)ccc1OCc1ccc(F)cc1,97.2%
15,Cc1c(F)cc(C(N)=O)cc1NCC(=O)Nc1ccc([N+](=O)[O-])cc1,106%
16,O=C(CSc1nc2ccccc2c(=O)n1-c1ccccc1)Nc1cccc(C(=O)/C=C/c2ccccc2)c1,103%
17,Nc1nc(-c2cccc([N+](=O)[O-])c2)c(N=Nc2ccc([N+](=O)[O-])cc2Cl)s1,-11% (active)
18,COc1ccc([C@H]2[C@H](O)C(=O)N2c2cc(OC)c(OC)c(OC)c2)cc1F,30.1%
19,Cc1cc(-c2ccc(Cl)cc2)n(Cc2nnc(SCC(=O)Nc3ccc(S(N)(=O)=O)cc3)n2-c2ccc([N+](=O)[O-])cc2)n1,112%
20,CCCCCCCn1cc2c(N[C@H](C)c3ccccc3)ncnc2n1,117%
